Test results published in the supplement of paper PMC10849652.
Targets with a hit are over-represented here; the source holds about 8,800 in all. About 0.5% of all pairs of compound and target were hits.

Columns and labels:
Test in all cases: log2 fold change, soluble protein after heating vs DMSO (PISA); higher = thermal stabilisation; K562 lysate, 10 uM; active = over 0.2 and 3.5 SD of the protein, either way, in both replicates (recomputed)
nilotinib = compound: Cc1cn(-c2cc(NC(=O)c3ccc(C)c(Nc4nccc(-c5cccnc5)n4)c3)cc(C(F)(F)F)c2)cn1 [nilotinib]
How it was run: (§1)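 K562 pellets were dounce-homogenised in PBS pH 7.4 with 1 mM MgCl2, and the crude extract at 1 mg/mL protein was treated with 10 μM compound for 30 min. Aliquots were heated for 3 min across 48°C-58°C, pooled, and brought to 0.5% NP-40 at 4°C; soluble protein was the supernatant after 21,000xg for 90 min. Soluble protein was quantified by TMTpro 16plex LC-MS/MS with channel sums equalised, and reported as log2 fold change in thermal stability against DMSO controls, with values from duplicates.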

[1] = compound: Cc1nc(Nc2n[nH]c3c2CN(C(=O)N[C@H](CN(C)C)c2ccccc2)C3(C)C)c2sccc2n1
How it was run: as §1

dasatinib = compound: Cc1nc(Nc2ncc(C(=O)Nc3c(C)cccc3Cl)s2)cc(N2CCN(CCO)CC2)n1 [dasatinib]
How it was run: as §1

[2] = compound: Cc1ncc(-c2ccnc(Nc3ccc(S(C)(=O)=O)cc3)n2)n1C(C)C
How it was run: as §1

[3] = compound: Cn1cc(-c2ccc3c(c2)CCN3C(=O)Cc2cccc(C(F)(F)F)c2)c2c(N)ncnc21
How it was run: as §1

quisinostat = compound: Cn1cc(CNCC2CCN(c3ncc(C(=O)NO)cn3)CC2)c2ccccc21 [quisinostat]
How it was run: as §1

tipifarnib = compound: Cn1cncc1[C@@](N)(c1ccc(Cl)cc1)c1ccc2c(c1)c(-c1cccc(Cl)c1)cc(=O)n2C [tipifarnib]
How it was run: as §1

[4] = compound: NC(=O)Nc1cc(-c2cccc(F)c2)sc1C(=O)N[C@H]1CCCNC1
How it was run: as §1

[5] = compound: NC1(c2ccc(-c3nc4ccn5c(=O)[nH]nc5c4cc3-c3ccccc3)cc2)CCC1
How it was run: as §1

[6] = compound: NC(=O)c1cnc(N[C@@H]2CCCC[C@@H]2N)nc1Nc1cccc(-n2nccn2)c1
How it was run: as §1

Measured: log2 fold change

DBF4 (UniProt Q9UBU7)
inactive: nilotinib 0.05 | [1] 0 | dasatinib 0.091 | [2] 0.17 | [3] -0.021 | quisinostat 0.038 | tipifarnib -0.146 | [4] 0.043 | [5] 0.07

DNA2 (UniProt P51530)
inactive: nilotinib 0.011 | [1] 0.007 | dasatinib 0.069 | [2] 0.005 | [3] 0.05 | quisinostat -0.069 | tipifarnib -0.04 | [4] 0.043 | [5] 0.067

DLGAP5 isoform 3 (UniProt Q15398)
inactive: dasatinib 0.017 | [3] 0.18

CLIP1, A0A3B3ITA2
inactive: quisinostat -0.169 | [4] 0.017

CRLS1 (UniProt Q9UJA2)
inactive: nilotinib 0.1 | [1] -0.096 | [2] -0.143 | quisinostat -0.122 | tipifarnib -0.01 | [4] 0.066 | [6] -0.018 | [5] -0.067

CNK3/IPCEF1 isoform 2 (UniProt G9CGD6)
inactive: dasatinib -0.131 | [3] 0.002 | [5] 0.168

DNAH5 (UniProt Q8TE73)
UniProt Q8TE73, sequence (Q8TE73 whole entry, looked up): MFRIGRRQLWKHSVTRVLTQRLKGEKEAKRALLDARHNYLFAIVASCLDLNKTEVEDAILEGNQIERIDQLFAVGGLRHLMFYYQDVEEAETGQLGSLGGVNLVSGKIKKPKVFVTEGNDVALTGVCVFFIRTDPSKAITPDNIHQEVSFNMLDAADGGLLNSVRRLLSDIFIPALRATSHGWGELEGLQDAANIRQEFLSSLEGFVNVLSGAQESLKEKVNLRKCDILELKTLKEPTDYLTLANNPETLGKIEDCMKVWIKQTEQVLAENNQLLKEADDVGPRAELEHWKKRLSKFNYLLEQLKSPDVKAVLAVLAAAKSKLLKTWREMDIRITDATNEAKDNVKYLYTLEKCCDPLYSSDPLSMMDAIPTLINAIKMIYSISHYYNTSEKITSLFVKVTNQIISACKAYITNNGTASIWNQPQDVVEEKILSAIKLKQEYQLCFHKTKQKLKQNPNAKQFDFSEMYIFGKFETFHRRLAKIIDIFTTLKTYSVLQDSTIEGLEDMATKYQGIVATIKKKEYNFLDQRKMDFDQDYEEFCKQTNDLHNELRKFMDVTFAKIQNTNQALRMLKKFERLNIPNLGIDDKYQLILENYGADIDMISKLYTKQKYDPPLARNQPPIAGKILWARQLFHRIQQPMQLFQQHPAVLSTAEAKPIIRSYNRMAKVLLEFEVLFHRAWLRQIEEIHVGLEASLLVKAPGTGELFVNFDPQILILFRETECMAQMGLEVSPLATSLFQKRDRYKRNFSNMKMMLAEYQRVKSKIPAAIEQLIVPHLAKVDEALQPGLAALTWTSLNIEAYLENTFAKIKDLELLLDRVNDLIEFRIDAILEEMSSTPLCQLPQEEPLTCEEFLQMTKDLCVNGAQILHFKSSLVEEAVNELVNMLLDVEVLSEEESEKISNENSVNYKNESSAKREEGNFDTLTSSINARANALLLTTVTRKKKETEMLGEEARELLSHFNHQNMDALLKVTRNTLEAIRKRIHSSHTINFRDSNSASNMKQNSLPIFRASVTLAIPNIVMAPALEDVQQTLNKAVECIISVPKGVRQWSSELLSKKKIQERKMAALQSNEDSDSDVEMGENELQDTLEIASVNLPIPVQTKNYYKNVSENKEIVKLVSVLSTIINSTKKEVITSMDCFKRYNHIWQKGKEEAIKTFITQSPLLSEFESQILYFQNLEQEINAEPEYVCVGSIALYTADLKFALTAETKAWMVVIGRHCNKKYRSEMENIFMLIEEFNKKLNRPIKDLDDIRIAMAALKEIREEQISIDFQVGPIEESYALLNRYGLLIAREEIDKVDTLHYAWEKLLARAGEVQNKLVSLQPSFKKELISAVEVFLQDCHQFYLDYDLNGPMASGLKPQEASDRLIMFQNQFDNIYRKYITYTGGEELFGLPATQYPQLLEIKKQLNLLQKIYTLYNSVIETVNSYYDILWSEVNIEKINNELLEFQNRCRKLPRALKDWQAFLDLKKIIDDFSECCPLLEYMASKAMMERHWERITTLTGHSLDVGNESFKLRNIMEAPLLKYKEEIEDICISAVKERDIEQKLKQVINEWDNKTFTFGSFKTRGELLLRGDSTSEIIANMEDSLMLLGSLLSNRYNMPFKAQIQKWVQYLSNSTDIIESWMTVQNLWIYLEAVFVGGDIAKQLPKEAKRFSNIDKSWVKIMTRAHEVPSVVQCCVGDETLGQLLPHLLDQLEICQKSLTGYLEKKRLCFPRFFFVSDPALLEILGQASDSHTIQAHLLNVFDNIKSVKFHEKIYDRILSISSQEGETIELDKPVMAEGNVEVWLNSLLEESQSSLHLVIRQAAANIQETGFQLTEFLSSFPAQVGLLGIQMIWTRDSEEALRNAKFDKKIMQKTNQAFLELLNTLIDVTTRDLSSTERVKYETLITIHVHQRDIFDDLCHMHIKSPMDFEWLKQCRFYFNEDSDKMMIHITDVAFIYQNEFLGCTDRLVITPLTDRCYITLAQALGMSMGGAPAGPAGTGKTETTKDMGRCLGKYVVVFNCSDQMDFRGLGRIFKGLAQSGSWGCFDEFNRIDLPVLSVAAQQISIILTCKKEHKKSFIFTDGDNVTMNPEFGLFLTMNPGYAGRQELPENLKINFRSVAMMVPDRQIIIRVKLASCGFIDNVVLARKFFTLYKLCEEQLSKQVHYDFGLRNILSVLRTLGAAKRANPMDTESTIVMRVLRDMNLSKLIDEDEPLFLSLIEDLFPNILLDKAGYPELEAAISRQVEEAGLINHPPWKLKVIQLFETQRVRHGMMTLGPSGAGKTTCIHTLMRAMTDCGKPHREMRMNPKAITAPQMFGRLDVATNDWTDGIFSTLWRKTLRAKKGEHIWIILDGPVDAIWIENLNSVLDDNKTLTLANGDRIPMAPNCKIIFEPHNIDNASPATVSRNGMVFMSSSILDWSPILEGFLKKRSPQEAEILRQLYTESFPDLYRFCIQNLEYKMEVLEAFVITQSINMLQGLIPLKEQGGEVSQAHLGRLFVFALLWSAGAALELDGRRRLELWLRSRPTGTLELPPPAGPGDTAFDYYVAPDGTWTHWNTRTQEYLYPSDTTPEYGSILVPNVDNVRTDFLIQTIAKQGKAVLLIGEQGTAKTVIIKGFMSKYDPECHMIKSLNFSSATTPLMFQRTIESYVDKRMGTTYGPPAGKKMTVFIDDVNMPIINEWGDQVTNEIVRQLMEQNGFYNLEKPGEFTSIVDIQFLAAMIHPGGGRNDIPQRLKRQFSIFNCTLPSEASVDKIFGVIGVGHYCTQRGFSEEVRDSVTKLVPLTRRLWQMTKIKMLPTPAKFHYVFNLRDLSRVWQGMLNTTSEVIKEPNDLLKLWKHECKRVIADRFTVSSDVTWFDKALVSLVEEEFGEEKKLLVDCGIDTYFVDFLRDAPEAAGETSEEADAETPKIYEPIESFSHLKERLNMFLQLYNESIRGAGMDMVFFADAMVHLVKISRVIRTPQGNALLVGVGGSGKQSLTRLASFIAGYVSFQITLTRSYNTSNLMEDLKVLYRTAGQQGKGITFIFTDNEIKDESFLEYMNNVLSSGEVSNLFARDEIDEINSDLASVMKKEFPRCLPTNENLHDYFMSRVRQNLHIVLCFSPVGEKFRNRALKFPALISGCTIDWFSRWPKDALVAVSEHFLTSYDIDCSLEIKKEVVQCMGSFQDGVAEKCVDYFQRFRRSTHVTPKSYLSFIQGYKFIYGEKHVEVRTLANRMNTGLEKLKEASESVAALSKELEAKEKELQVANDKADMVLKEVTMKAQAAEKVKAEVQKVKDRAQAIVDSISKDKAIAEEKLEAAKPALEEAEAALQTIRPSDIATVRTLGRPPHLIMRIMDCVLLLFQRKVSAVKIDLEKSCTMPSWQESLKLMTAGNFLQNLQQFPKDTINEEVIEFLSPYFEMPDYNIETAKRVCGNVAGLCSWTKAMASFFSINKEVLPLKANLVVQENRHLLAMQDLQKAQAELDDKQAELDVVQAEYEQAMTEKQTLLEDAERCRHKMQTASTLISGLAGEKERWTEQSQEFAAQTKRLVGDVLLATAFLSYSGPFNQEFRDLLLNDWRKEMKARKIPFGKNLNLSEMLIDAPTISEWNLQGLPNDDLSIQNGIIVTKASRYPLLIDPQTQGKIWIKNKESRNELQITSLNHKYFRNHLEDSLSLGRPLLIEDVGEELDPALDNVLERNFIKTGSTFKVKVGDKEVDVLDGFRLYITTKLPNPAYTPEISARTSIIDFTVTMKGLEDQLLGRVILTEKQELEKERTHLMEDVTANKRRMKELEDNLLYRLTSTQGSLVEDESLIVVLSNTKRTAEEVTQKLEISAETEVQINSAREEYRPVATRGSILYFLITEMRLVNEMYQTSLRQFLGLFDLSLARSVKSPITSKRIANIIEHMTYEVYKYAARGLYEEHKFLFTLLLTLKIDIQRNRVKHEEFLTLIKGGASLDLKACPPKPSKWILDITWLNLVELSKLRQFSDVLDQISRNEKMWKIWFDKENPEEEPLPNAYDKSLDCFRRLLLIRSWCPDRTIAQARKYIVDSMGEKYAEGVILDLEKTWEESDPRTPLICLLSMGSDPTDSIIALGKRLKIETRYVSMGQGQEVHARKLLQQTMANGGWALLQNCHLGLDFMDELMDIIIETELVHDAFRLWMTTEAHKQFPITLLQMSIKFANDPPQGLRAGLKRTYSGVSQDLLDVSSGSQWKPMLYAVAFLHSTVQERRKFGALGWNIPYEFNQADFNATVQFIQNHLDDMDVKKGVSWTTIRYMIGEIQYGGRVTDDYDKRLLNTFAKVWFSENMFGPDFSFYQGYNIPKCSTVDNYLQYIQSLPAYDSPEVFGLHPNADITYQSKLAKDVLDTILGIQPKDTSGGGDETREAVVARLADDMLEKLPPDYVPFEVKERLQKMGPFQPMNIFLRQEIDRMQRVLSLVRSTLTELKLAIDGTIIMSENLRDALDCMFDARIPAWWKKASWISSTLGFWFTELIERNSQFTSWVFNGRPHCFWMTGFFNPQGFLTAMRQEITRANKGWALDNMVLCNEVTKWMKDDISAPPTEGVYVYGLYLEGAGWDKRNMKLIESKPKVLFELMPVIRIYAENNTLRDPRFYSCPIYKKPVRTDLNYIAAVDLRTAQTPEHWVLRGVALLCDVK
inactive: nilotinib -0.029 | [1] -0.036 | dasatinib -0.072 | [2] -0.013 | [3] -0.156 | tipifarnib -0.128 | [6] -0.073 | [5] -0.049

CSRP2 (UniProt Q16527)
UniProt Q16527, sequence (Q16527 whole entry, looked up): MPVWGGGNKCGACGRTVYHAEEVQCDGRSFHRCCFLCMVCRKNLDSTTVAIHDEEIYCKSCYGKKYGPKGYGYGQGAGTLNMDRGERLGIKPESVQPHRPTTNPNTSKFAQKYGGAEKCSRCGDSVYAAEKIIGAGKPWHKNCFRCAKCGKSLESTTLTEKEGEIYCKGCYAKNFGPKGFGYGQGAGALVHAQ
inactive: quisinostat -0.012 | [4] 0.068

CNOT4 isoform 9 (UniProt O95628)
inactive: dasatinib -0.062 | [3] -0.052 | quisinostat 0.17 | [4] -0.058 | [6] 0.081 | [5] -0.024

CORO7 (UniProt P57737)
inactive: nilotinib -0.102 | [1] 0.136 | dasatinib 0.024 | [2] -0.072 | [3] 0.119 | quisinostat 0.171 | tipifarnib -0.051 | [4] 0.088 | [5] 0.183

CSNK2A1, A0A2R8Y4D6
inactive: [6] 0.085

COL12A1 (UniProt Q99715)
inactive: dasatinib -0.097 | [3] 0.198 | quisinostat -0.056 | [4] 0.166 | [6] 0.827 | [5] -0.154

CNOT2 (UniProt F8VRS8)
inactive: [5] -0.122

DALRD3 (UniProt Q5D0E6)
inactive: [6] -0.03 | [5] 0.207

CSDE1 isoform 3 (UniProt O75534)
inactive: nilotinib 0.064 | [1] -0.135 | [2] 0.016 | quisinostat 0.022 | tipifarnib -0.02 | [4] -0.085 | [6] -0.021

CUX1 isoform 2 (UniProt Q13948)
inactive: dasatinib 0.001 | [3] 0.101 | quisinostat 0.072 | [4] -0.026 | [6] -0.073 | [5] 0.012

DDAH1 (UniProt O94760)
UniProt O94760, sequence (O94760 whole entry, looked up): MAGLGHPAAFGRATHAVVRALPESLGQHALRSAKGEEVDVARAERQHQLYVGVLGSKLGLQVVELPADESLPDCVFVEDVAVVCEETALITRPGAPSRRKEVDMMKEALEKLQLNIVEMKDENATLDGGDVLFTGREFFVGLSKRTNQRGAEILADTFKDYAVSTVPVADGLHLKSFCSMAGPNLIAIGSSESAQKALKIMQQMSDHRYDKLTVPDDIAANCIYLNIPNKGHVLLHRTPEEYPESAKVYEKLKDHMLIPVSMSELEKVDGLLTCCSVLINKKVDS
inactive: dasatinib -0.244 | [3] 0.174 | quisinostat -0.013 | [4] -0.003 | [6] -0.034 | [5] -0.016
